Assay outcomes: PubChem BioAssay, several laboratories
Shown are actives, neighbours in structure and some others; about 2% of the full set was active somewhere.
GalR3 antagonist = GalR3 antagonists in HEK293 cells, primary screen, cell-based, fluorescence readout; inhibition, % at 3 µM; HEK293 GalR3-CNG cAMP membrane potential fluorescence; galR3 body fused to GalR1 C-terminus; 360,000 tested, 0.44% active; AID 651719, 2012;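 active = inhibition above the screen-wide average plus 3 SD, cut at about 13% in these data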;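 note: forskolin and galanin both at EC90 stimulate the cells; cAMP rise reported by CNG channel membrane potential dye signal; 0% = forskolin plus galanin with DMSO and 100% = forskolin alone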
Target sequence (O60755 1-299 limits assumed): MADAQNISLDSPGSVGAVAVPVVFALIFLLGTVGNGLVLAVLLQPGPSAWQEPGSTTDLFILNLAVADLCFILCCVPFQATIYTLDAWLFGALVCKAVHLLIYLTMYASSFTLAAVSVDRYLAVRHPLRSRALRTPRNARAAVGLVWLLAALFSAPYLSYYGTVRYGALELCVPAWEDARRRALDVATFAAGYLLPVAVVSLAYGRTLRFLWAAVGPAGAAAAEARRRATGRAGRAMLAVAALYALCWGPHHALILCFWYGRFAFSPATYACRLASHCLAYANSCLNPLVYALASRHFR
Gli-Sufu block = Gli-Sufu pathway antagonists, primary screen, luciferase luminescence, Sufu-KO-LIGHT cells, uHTS; Sufu-KO-LIGHT fibroblasts, Gli luciferase reporter luminescence; inhibition, % at 5 µM; 340,000 tested, 0.74% active; AID 588413, 2011;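 active = inhibition above about 55%, limit read from the data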;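 note: 0% = DMSO-treated cells and 100% = wells with medium but no cells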
COUP-TFII inh = NR2F2 transcriptional activity inhibitors, primary screen, cell-based, luciferase reporter, HEK293T, luminescence. AID 686940, 2013. HEK293T NGFI-A luciferase reporter. inhibition, % at 8.6 µM. 370,000 tested, 0.7% active. COUP transcription factor 2 (Homo sapiens), P24468;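 active = inhibition above a per-plate cutoff, mean inhibition of test wells between control levels plus 3 SD, cut at about 38% in these data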;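 note: cells cotransfected with COUP-TFII expression vector driving the NGFI-A reporter; 0% = median of COUP-TF2 test wells and 100% = reporter-only cells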
Target sequence (P24468 whole entry, looked up): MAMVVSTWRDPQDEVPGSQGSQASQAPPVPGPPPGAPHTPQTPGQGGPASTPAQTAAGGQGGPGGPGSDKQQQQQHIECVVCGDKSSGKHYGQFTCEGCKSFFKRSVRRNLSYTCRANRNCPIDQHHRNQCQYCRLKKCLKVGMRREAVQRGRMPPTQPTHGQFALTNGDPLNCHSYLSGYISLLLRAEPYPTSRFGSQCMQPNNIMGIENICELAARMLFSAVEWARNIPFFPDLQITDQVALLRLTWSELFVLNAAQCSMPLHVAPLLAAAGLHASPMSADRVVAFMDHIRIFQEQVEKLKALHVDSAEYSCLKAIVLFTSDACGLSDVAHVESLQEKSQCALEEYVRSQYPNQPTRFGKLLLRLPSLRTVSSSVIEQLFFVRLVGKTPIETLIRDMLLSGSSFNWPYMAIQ
Jurkat NFkB inh = inhibitors of induced NF-kB luciferase reporter, primary screen, TCR NF-kB activation inhibitor project, cell-based, luminescence, uHTS | inhibition, % at 4 µM | Jurkat, PMA/ionomycin-induced NF-kB luciferase reporter | 330,000 tested, 0.53% active | AID 435003, 2010; in the data active = inhibition above about 50%
697 NFkB inh = inhibitors of PMA/ionomycin-induced NF-kB reporter, 697 cells, primary screen, B-cell NF-kB inhibitor project, cell-based, luminescence, uHTS; 697 B-cell NF-kB luciferase reporter, 16 h; inhibition, % at 4 µM; 330,000 tested, 0.33% active; AID 435022, 2010; in the data active = inhibition above about 35%
Jurkat NFkB conf = PMA/ionomycin-induced NF-kB reporter inhibitors, Jurkat retest, confirmation, T-cell NF-kB inhibitor project, cell-based, luminescence, single concentration. shares compounds with Jurkat NFkB inh. Jurkat NF-kB luciferase, 16 h. inhibition, % at 4 µM. 2,700 tested, 27% active. AID 435020, 2010;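 active = inhibition reaching about 45% at 4 µM in either replicate, limit read from the data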;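 note: plate controls were PMA/ionomycin stimulated DMSO wells for no effect and unstimulated DMSO wells for full effect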
697 NFkB conf = PMA/ionomycin-induced NF-kB reporter inhibitors, 697 retest, confirmation, B-cell NF-kB inhibitor project, cell-based, luminescence, single concentration | AID 449746, 2010 | inhibition, % at 4 µM | 697 B-cell NF-kB luciferase, 16 h | shares compounds with 697 NFkB inh | 2,000 tested, 35% active; in the data active = inhibition mostly above about 28%, no sharp cut-off; inactive = mostly below about 22%
Gli-Sufu confirm = Gli-SUFU pathway antagonists, confirmation, single concentration, luciferase luminescence, Sufu-KO-LIGHT cells; 2,500 tested, 40% active; shares compounds with Gli-Sufu block; inhibition, % at 5 µM; AID 602428, 2012; Gli luciferase reporter;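 active = mean inhibition at 5 µM reaching about 45%, limit read from the data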;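 note: plate controls were DMSO-treated cells for no effect and wells lacking cells for full effect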
Gli cytotox = cytotoxicity in Sufu-KO-LIGHT cells, confirmation, cytotoxicity control for Gli-SUFU antagonist project, cell-based, ATP luminescence, single concentration. shares compounds with Gli-Sufu block. cytotoxicity, % at 5 µM. 2,500 tested, 32% active. AID 651994, 2013;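 active = mean cytotoxicity at 5 µM above about 25%, limit read from the data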;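 note: cells exposed to compound overnight for roughly 16 to 18 hours; plate controls were DMSO wells with cells for no effect and medium without cells for full effect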
Wnt3a counter = Wnt3a reporter signal inhibition, confirmation, counter-screen for Gli-SUFU antagonist project, Wnt-LIGHT cells, luminescence, single concentration; shares compounds with Gli-Sufu block; 2,500 tested, 20% active; Wnt3a-driven luciferase reporter; inhibition, % at 6.25 µM;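 active = mean inhibition above about 25%, limit read from the data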
* = called active by the depositor; i = inactive; · = not tested or not shown.

SMILES	GalR3 antagonist	Gli-Sufu block	COUP-TFII inh	Jurkat NFkB inh	697 NFkB inh	Jurkat NFkB conf	697 NFkB conf	others
Cc1cccc(/C=N/NC(=O)c2ccc3c(c2)OCCO3)c1O	2	·	-22	-112	-352	·	-465
Cc1ccc(C)c(NC(=O)c2ccc3ccccc3n2)c1	5	-74	-31	-177	-283	-98	-189
O=C1CCCc2nc(N3CCc4ccccc43)ncc21	-4	-69	-32	-179	-231	-120	·
C[C@H](O)[C@@H]1CN2CCc3c([nH]c4cccc(-c5ccccc5)c34)[C@@H]2C[C@@H]1N(C)CC1CCCCC1	·	·	10	·	·	·	·
O=C(c1ccc(Br)cc1)c1cc([N+](=O)[O-])ccc1N1CCCCC1	5	55	-61	75*	45*	59*	39*	Gli-Sufu confirm=60*;Gli cytotox=60*;Wnt3a counter=12
CC(C)c1ccc(NC(=O)c2ccc(Br)o2)cc1	-6	-92	-25	-172	-262	-119	-295
COc1ccc(C2=NN3C(C2)c2ccccc2OC32C(=O)N(C)c3ccccc32)cc1 (stereo not given)	-4	0	-43	-182	-306	-139	-247
Cc1cc(Cl)c(S(=O)(=O)N2CCN(c3ccc(F)cc3)CC2)cc1OCC(N)=O	2	-7	7	21	-55	·	·
COc1ccc(N=Cc2c(O)[nH]c3ccccc23)cc1	-1	-137	-49	-186	-297	-32	-109
Cc1ccc(-c2nc(-c3ccccc3)no2)cc1	0	-121	-20	-177	-295	-123	-283
O=C(N/N=C\c1cc(Br)ccc1O)c1ccc(S(=O)(=O)N2CCCCC2)cc1	-5	77*	-5	54*	-26	32	·	Gli-Sufu confirm=76*;Gli cytotox=30*;Wnt3a counter=74*
COC(=O)c1cnc(Oc2ccc(NC(=O)NC(=O)c3c(OC)cccc3OC)cc2)cc1C(F)(F)F	2	52	18	66*	-77	60*	·	Gli-Sufu confirm=53*;Gli cytotox=58*;Wnt3a counter=-31
O=C(Oc1ccc(-c2cnc3ccccc3n2)cc1)c1ccco1	-6	-121	-46	-162	-154	-82	·
Cc1ccccc1NC(=O)CCS(=O)(=O)c1ccccc1	·	·	20	·	·	·	·
COc1ccccc1C1c2ccc3ccccc3c2Oc2ncn(CCCO)c(=N)c21 (stereo not given)	·	18	·	18	-31	·	·
CCOC(=O)N1CCN(C(=O)C[C@H]2C[C@@]3(C(=O)OC)C(=C[C@H](C(C)C)O[C@@H]3C3CC3)N(Cc3ccco3)C2=O)CC1	·	·	-24	·	·	·	·
O=C(N/N=C/C(Br)=C/c1ccccc1)c1ccncc1	-2	3	-1	21	-71	·	·
C[C@H]1COc2cc(Br)ccc2S(=O)(=O)N1Cc1cn(CCC2OCCO2)nn1	·	·	-4	·	·	·	·
Cn1nc(CC(=O)Nc2ccc3c(c2)CCC3)c2ccccc2c1=O	-4	72*	5	59*	41*	68*	47*	Gli-Sufu confirm=68*;Gli cytotox=41*;Wnt3a counter=3
CCCC(=O)NC(c1ccccc1Cl)c1ccc2cccnc2c1O (stereo not given)	-11	83*	-6	63*	-5	81*	·	Gli-Sufu confirm=80*;Gli cytotox=28*;Wnt3a counter=69*
COc1ccc(-c2noc(-c3ccccc3F)n2)cc1	4	-30	-68	-207	-287	-106	-234
O=c1c2ccccc2oc2ccc(C#CC3(O)CCCCC3)cc12	-9	28	37	-161	-180	15	·
C/C(=N\Nc1ccc(S(=O)(=O)Nc2ccccc2)cc1[N+](=O)[O-])c1ccncc1	-2	·	-3	18	-47	·	·
Cc1ccc(CN2CCC(CNC(=O)Nc3ccccc3F)CC2)cc1	-8	50	9	22	16	·	·	Gli-Sufu confirm=31;Gli cytotox=9;Wnt3a counter=-9
COc1ccc(-c2nnc(SCC(=O)/C(C#N)=C(\C)N)o2)cc1	-5	-60	-55	-162	-189	-98	·
SMILES	GalR3 antagonist	Gli-Sufu block	COUP-TFII inh	Jurkat NFkB inh	697 NFkB inh	Jurkat NFkB conf	697 NFkB conf	others
CCC(C)N(C(=O)c1ccc(CNC(=O)c2cccc(Br)c2)cc1)C(C)CC (stereo not given)	·	·	3	·	·	·	·
Cn1cccc1/C=C1\CCc2ccccc2C1=O	-5	-61	-31	-162	-400	-2	-57
CCCCc1ccc(NC(=O)C(=O)NCCN2CCN(Cc3ccc([N+](=O)[O-])cc3)CC2)cc1	-6	56*	10	51*	17	59*	·	Gli-Sufu confirm=43;Gli cytotox=19;Wnt3a counter=6
Cc1ccc(NC(=O)c2cc3ccccc3oc2=O)cc1S(=O)(=O)N(C)C	·	78*	·	56*	-48	91*	·	Gli-Sufu confirm=89*;Gli cytotox=16;Wnt3a counter=101*
Cc1ccc(-n2nnnc2SCC(=O)Nc2cccnc2Cl)cc1	1	54	22	8	-5	·	·	Gli-Sufu confirm=29;Gli cytotox=8;Wnt3a counter=-8
COc1ccc(OCC(=O)NC2CCCN(Cc3ccc(Cl)cc3)C2)cc1 (stereo not given)	-2	52	-2	-25	-16	·	·	Gli-Sufu confirm=33;Gli cytotox=2;Wnt3a counter=-50
O=C(CN1C(=O)C2(OCCCO2)c2ccccc21)NCc1ccc(F)cc1	·	·	18	·	·	·	·
COc1ccc(NC(=O)CSc2nc(SC)ns2)cc1	-7	10	-4	-154	-58	-45	·
Nc1nc(Cl)cc(N2CCC(c3cc(-c4ccc(Cl)cc4)n[nH]3)CC2)n1	-10	74*	14	70*	-8	63*	·	Gli-Sufu confirm=78*;Gli cytotox=19;Wnt3a counter=68*
CC(C)(C)OC(=O)NCCCCCc1cn(CC(=O)NCCCCCCCCCCC(=O)N2CCN(C(=O)OC(C)(C)C)CC2)nn1	5	56*	11	55*	-13	56*	·	Gli-Sufu confirm=62*;Gli cytotox=26*;Wnt3a counter=-38
O=C(NCc1ccccc1)C1=C[C@H](C2CCCCC2)C[C@H](OCc2ccc(CO)cc2)O1	-2	-12	-2	7	i	·	-23
CCc1ccc(OCc2nc(-c3ccccn3)no2)c(Br)c1	-12	-87	-22	-112	-352	·	-310
Brc1ccccc1-c1nc(-c2ccccc2)no1	·	·	·	-153	-303	-98	-329
COc1cccc(CN(C)C(=O)c2cc(COc3c(F)cccc3F)on2)c1	1	-3	0	0	22	·	·
Cc1[nH]nc2c1C(c1ccco1)C(C#N)=C(N)O2 (stereo not given)	-2	-1	-4	20	18	·	·
